Screening results: PubChem, National Center for Advancing Translational Sciences (NCATS)
IL1B secr inh = inflammasome signaling inhibition, IL-1 beta readout. activity change, % at 57.5 µM. 360,000 compounds, 4.7% hits. THP-1 LPS/ATP IL-1B secretion, AlphaLISA, 16 h; active compounds read low; in the data active = activity change below about -50%; inconclusive = mostly about -30% to -49%
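THP-1 cells pretreated 1 hr with compounds (up to 57.5 uM final), then stimulated with LPS (250 ng/mL final) plus ATP (1.25 mM final); secreted IL-1B measured by AlphaLISA after 16 hr, decreased signal indicating inhibition.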
DT40 TDP1 no CPT = qHTS for Inhibitors of human tyrosyl-DNA phosphodiesterase 1 (TDP1): qHTS in cells in absence of CPT; DT40 Tdp1-/- hTDP1 cells, no CPT, ATP luminescence, 48 h; Potency, µM (series often up to 46.2 µM), without a hit: at the top dose activity change, negative = growth inhibition, usual class: inhibitors; 420,000 compounds, 15% hits; also: potency is read from the fitted curve at half-maximal effect; nearly all actives have a fitted effect of over 55% in size
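A cellular qHTS used chicken DT40 cells lacking endogenous Tdp1 but carrying stably transfected human TDP1. Compounds were applied without camptothecin, and cell growth kinetics were judged by ATP-dependent luminescence after ≥48 hr.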
HT1080NT lethal = kills 2HG-producing HT-1080-NT fibrosarcoma cells. AID 686970. HT-1080-NT fibrosarcoma viability, CellTiter-Glo ATP luminescence, 48 h. 360,000 compounds, 1.6% hits. Potency, µM (series often up to 46.1 µM), for the others: at the top dose activity, negative = less viability, most hits filed as cytotoxic;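 also: NT is the 2HG producing partner of a matched IDH1 knockdown line; potency is read from the fitted curve at half-maximal effect; 0% = DMSO-treated cells and -100% = media-only wells without cells; nearly all actives have a fitted effect of over 55% in size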
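750 cells/well, RPMI + 5% FBS; 2 h settle, compound pin-transfer, 48 h at 37 degrees C. CellTiter-Glo 10 min RT, luminescence. Normalized to DMSO and media-only wells.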
HT1080 IDH1KD tx = kills HT-1080 cells with IDH1 knockdown; HT-1080 IDH1 knockdown viability, ATP luminescence, 48 h; AID 686971; Potency, µM (highest dose often 46.1 µM), for inactives: at the top dose activity, negative = toxicity, most hits filed as cytotoxic; 360,000 compounds, 2% hits;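 also: potency is read from the fitted curve at half-maximal effect; 0% = DMSO wells and -100% = cell-free medium wells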
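Using the IDH1-knockdown HT-1080 line run in the same batch and compound series as the NT line, viability after 48 h at 37 °C was determined by CellTiter-Glo luminescence and expressed as % activity.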
TDP1 cell CPT = growth inhibition of DT40 Tdp1-/-;hTDP1 cells with camptothecin (screen for TDP1 inhibitors). chicken DT40 Tdp1-/-;hTDP1 cells + 20 nM CPT, ATP luminescence, 48 h. Potency, µM (highest dose often 46.2 µM), without a hit: top-dose activity change, negative = growth inhibition, hits mostly inhibitors. 420,000 compounds, 12% hits. AID 686979; also: potency is read from the fitted curve at half-maximal effect; nearly all actives have a fitted effect of over 55% in size
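Cell growth measured by CellTiter-Glo luminescence after a minimum 48 h, 37 C compound exposure with 20 nM CPT in Tdp1-knockout DT40 cells stably expressing hTDP1, seeded 400/well; qHTS titration format.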
* = called active by the depositor; u = inconclusive; x = no result shown; ! = not active in a repeat; [ ] = dose if it differs, or a comment. An excerpt weighted towards active compounds, which were near 19% of everything screened. Unless noted, calls follow the shape of the dose curve; as a rule, active = well fitted curve in the direction sought with a large enough effect; inconclusive = small, poorly fitted or top-dose-only effect, or another doubt; inactive = no such curve, though single readings can be large; an effect the other way counts as inactive or inconclusive. Unless noted, % is scaled to controls: 0 for no effect and ±100 for the full control effect.

SMILES | IL1B secr inh | DT40 TDP1 no CPT | HT1080NT lethal | HT1080 IDH1KD tx | TDP1 cell CPT
COc1cc(OC)cc(C(=O)NCC(=O)Nc2ccc(C)c(Cl)c2)c1 | -7 | -10% | -3% | 2% | 29%
CCOc1ccc(CCNC(=O)Cn2c(-c3nonc3N)nc3ccccc32)cc1OCC | -3 | 13µM* | -4% | -11% | 10µM*
CCC(c1nnnn1C(C)(C)C)N1CCN(c2cc(Cl)ccc2C)CC1 (stereo not drawn) | -6 | 16µM* | -14% | -20% | u
O=C1N=C(O)CN1/N=C/c1ccc(-c2ccc([N+](=O)[O-])cc2)o1 | -14 | -25% | 9% | 0% | -21%
O=C(NC1CCCCCC1)c1ccc2c(c1)sc1nc(-c3ccccc3)cn12 | x | 16µM* | x | x | 9.2µM*
CCCN1Cc2cccc(C(=O)Nc3ccc(CN4CCCC4)cc3)c2C1=O | -56* | 23µM* | -8% | -25% | -3%
Cc1onc(-c2c(F)cccc2Cl)c1C(=O)OCC(=O)c1c(N)n(C)c(=O)n(C)c1=O | 11 | u | u | -23% | u
COc1ccc(C(C(=O)NCC2CCCO2)N(Cc2cccs2)C(=O)c2snc(C(N)=O)c2N)cc1 (stereo not drawn) | 10 | 10µM* | -1% | -17% | 16µM*
CCOC(=O)/C(C#N)=C1\C(=O)N(Cc2ccccc2)c2ccccc21 | -5 | 9.2µM* | -8% | -2% | 9.2µM*
Cc1cccc(NC(=O)c2ccccc2O)c1C | -61* | u | u | -18% | 21µM*
CN(CC(=O)Nc1ccc(N2CCOCC2)cc1)C(=O)CC(c1ccccc1)c1ccccc1 | -5 | -18% | -8% | -4% | -17%
N#C/C(=N\Nc1cccc(C(F)(F)F)c1)C(=O)c1ccsc1 | u | 5.8µM* | 4.6µM* | u | 5.2µM*
O=C(C[C@H]1C[C@H](C(=O)N2CCOCC2)[C@@]2(CCC3CCCC3)c3[nH]c4cc(-c5ccco5)ccc4c3CCN2C1=O)NCc1ccco1 | -55* | 16µM* | -21% | u | u
C#Cc1cccc(C(=O)NCc2nc(-c3ccccc3NC(C)=O)oc2C)c1 | x | -8% | x | x | 0%[9.04 µM]
S=c1[nH]nc(-c2ccncc2)n1/N=C/C(Cl)=C\c1ccccc1 | -63* | 8.2µM* | u | u | 13µM*
Cc1cccc(N(CC(N)=O)C2SC(=O)N(Cc3cccc(C(=O)O)c3)C2=O)c1 (stereo not drawn) | x | -5% | x | x | -1%
CCOc1ccc(-c2noc(CSc3nnc(Cc4ccccc4)n3-c3cccc(C)c3)n2)cc1 | x | 13µM* | x | x | 18µM*
COc1cc2ncnc(Nc3cccc(Br)c3)c2cc1OC | x | u | x | x | 17µM*
Cn1c(-c2ccccc2)cnc1NCc1cccc([N+](=O)[O-])c1 | u | u | 9% | 7% | u
CC(=O)N1c2ccccc2C2(O)N=C(C)SC12 (stereo not drawn) | 0 | u | 10% | 7% | 16µM*
Cc1ccc(N(C)S(=O)(=O)c2cccc(C(=O)OCC(=O)N3CCCC(C)C3)c2)cc1 (stereo not drawn) | 10 | 4% | 8% | 9% | 7%
COc1ccc(NC(=O)C2c3ccccc3OCC(=O)N2CC(F)(F)F)cc1 (stereo not drawn) | -6 | -10% | -4% | 14% | -1%
CCOC(=O)c1c(NC(=O)CSc2nnc(CNc3ccc(Cl)cc3)o2)sc(C)c1C | -9 | 13µM* | -19% | -25% | u
Cc1nc2cc(-c3cccc(F)c3)nn2c(C)c1CCC(=O)NC1CCCCC1 | x | 5% | x | x | 7%
Cc1ccccc1C(=O)NCCc1sc(-c2ccc(Cl)cc2)nc1C | x | u | x | x | -23%
SMILES | IL1B secr inh | DT40 TDP1 no CPT | HT1080NT lethal | HT1080 IDH1KD tx | TDP1 cell CPT
Cc1ccc(S(=O)(=O)N2CCN(C(=O)c3ccco3)CC2)c(C)c1 | 16 | 1% | -1% | -6% | -25%
COc1ccc(-c2ccc(NS(=O)(=O)c3cc(C)c(C)cc3C)cc2)nn1 | x | u | x | x | 21µM*
CCc1ccc(CNC(=O)CSc2cc(=O)n(CC)c3ccccc23)cc1 | x | 8.2µM* | x | x | 21µM*
O=C(CCCc1nc2ccccc2s1)Nc1nccs1 | 78 | -5% | 3% | -4% | 5%
NC(=O)C1CCCN(Cc2ccc3c(c2)CN(Cc2cn[nH]c2-c2ccc(F)cc2)CCO3)C1 (stereo not drawn) | x | -12% | x | x | 15%[9.04 µM]
COc1ccc(Cl)cc1NC(=O)C1CCN(S(C)(=O)=O)CC1 | -2 | 9% | -2% | 3% | 1%
Cc1ccc2nc(C)c3c(c2c1)N(c1ccc(F)cc1)CC3 | x | u | 21µM* | 15µM* | 10µM*
COc1cccc(CN(C)C(=O)c2[nH]c(C)c(C(C)=O)c2C)c1OC | 53 | 12µM* | -15% | -25% | 18µM*
CCn1nc(C)c(CNC(=O)CC2C(=O)NCCN2CC(C)(C)C)c1C (stereo not drawn) | 13 | 24% | 7% | 3% | 1%
CCCS(=O)(=O)Nc1cc(C(F)(F)F)ccc1OCCOC | 2 | -18% | -1% | -2% | -5%
Cc1ccc(C(C)C)c(OCCNC(=S)Nc2cccc3ccccc23)c1 | 0 | 13µM* | 5.6µM* | 7.9µM* | 14µM*
Cc1ccc(CCNS(=O)(=O)c2ccc3c(c2)CCN3C(=O)CCC(=O)O)cc1 | x | 3% | x | x | 4%
Oc1[nH]c2ccc(Br)cc2c1N=Nc1ccc(C(F)(F)F)cn1 | -57* | u | 2% | -8% | u
Nc1ccccc1SSc1ccccc1N | -97* | 3.7µM* | u | 23µM* | 5.2µM*
CCOC(=O)N1CCN(CC(O)COc2ccccc2C(C)C)CC1 (stereo not drawn) | -10 | u | -1% | -3% | u
O=C1NCCN/C1=C\C(=O)c1ccc(Cl)cc1 | -11 | -21% | 9% | 1% | 1%
CCn1c(SCC(=O)Nc2c(C)n(C)n(-c3ccccc3)c2=O)nc2c1c(=O)n(C)c(=O)n2C | -9 | -11% | 6% | 0% | 7%
CCC1(C)N=C(N)Nc2nc3cc(C)c(C)cc3n21 (stereo not drawn) | -5 | 9.2µM* | -11% | -11% | 9.2µM*
CSc1nc(O)c(C(c2ccccc2Cl)c2c(O)nc(SC)[nH]c2=O)c(=O)[nH]1 | -12 | -8% | 8% | 1% | 12%
COc1cccc(S(=O)(=O)NCc2ccc3c(c2)OCO3)c1 | -6 | -18% | 3% | -2% | -22%
CCOc1ccc(NS(=O)(=O)c2ccc(C(=O)N(C)CC(=O)Nc3ccc(OC)cc3)cc2)cc1 | 36 | u | -2% | -15% | 13µM*
